According to PubChem BioAssay (EPA / NIEHS):
Inconclusive results are not listed. Active and inactive are the calls of the source. Rule for the calls: active = hit-call score of the fitted dose curve at least 0.9, where 1 is the maximum; inconclusive = response in the unintended direction; inactive = score below 0.9.

Biological target: Estrogen receptor (Homo sapiens) + Estrogen receptor beta (Homo sapiens) (UniProt P03372+Q92731)
Experiment: OT_ER_ERaERb_0480: Odyssey Thera (OT) 8-hour HEK293T Protein-Complementation Assay for Estrogen Receptor-alpha/-beta Heterodimer (AID 2283352)
Description: OT_ER_ERaERb_0480 is a cell-based assay that uses HEK293T, a human kidney cell line, with measurements taken at 8 hours after chemical dosing in a 384-well plate.OT_ER_ERaERb_0480 is one of one assay component(s) measured or calculated from the OT_ER_ERaERb_0480 assay. It is designed to make measurements of protein fragment complementation, a form of binding reporter, as detected with fluorescence intensity signals by Protein-fragment Complementation technology.Data from the assay component OT_ER_ERaERb_0480 was analyzed into 1 assay endpoint. This assay endpoint, OT_ER_ERaERb_0480, was analyzed in the positive analysis fitting direction relative to DMSO as the negative control and baseline of activity. Using a type of binding reporter, measures of receptor for gain-of-signal activity can be used to understand the binding at the pathway-level as they relate to the gene ESR1 and ESR2. Furthermore, this assay endpoint can be referred to as a primary readout, because the performed assay has only produced 1 assay endpoint. To generalize the intended target to other relatable targets, this assay endpoint is annotated to the nuclear receptor intended target family, where the subfamily is steroidal.
Protein-fragment complementation assay, or PCA, is a method for the identification and quantification of protein-protein interactions. In the PCA, the proteins of interest ("bait" and "prey") are each covalently linked to fragments of a third protein (e.g. DHFR, which acts as a "reporter"). Interaction between the bait and the prey proteins brings the fragments of the reporter protein in close proximity to allow them to form a functional reporter protein whose activity can be measured. […] Fluorescent signal in the basal state of the assay is very low and is primarily punctuate and cytoplasmic. Modulation of this assay is quantified as an increase in mean fluorescence intensity in the nucleus (for agonists) or in the nucleus and cytoplasm (antagonists) relative to vehicle controls, and can be quantified on a high content imaging device or a laser scanning cytometer. The latter instrument is favored for this assay because of the rapid mode of data acquisition, the ability to acquire data from the entire cell population in a well (as opposed to a fraction of the well on the high content devices) and the larger dynamic range typically achieved with this instrument. To assess sensitivity of the ER alpha/ER beta LBD assay to ligand, cells were treated with the ER agonist 17- beta-estradiol (E2) in 10-point concentration- response format for 8 hours and monitored response on a laser scanning plate cytometer (Acumen eX3; TTP Lab Tech).

Chain of Estrogen receptor (Homo sapiens) + Estrogen receptor beta (Homo sapiens) (P03372 whole entry, looked up): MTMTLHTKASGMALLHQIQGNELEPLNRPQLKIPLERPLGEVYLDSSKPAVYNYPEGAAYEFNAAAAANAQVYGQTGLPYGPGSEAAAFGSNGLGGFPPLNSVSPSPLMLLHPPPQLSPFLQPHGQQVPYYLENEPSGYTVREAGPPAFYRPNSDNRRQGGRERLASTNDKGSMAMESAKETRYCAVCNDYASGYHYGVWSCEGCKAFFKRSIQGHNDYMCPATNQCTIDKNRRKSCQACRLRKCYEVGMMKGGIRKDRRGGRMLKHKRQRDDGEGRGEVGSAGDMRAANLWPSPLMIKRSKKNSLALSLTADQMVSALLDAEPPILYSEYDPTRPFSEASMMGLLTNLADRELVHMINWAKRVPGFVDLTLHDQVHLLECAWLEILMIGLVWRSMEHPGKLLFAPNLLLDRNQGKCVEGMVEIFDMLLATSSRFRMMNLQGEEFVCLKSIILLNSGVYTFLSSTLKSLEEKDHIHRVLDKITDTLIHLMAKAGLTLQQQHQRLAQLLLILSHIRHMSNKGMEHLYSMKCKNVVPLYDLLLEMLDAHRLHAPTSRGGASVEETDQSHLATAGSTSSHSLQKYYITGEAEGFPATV
Chain of Estrogen receptor (Homo sapiens) + Estrogen receptor beta (Homo sapiens) (Q92731 whole entry, looked up): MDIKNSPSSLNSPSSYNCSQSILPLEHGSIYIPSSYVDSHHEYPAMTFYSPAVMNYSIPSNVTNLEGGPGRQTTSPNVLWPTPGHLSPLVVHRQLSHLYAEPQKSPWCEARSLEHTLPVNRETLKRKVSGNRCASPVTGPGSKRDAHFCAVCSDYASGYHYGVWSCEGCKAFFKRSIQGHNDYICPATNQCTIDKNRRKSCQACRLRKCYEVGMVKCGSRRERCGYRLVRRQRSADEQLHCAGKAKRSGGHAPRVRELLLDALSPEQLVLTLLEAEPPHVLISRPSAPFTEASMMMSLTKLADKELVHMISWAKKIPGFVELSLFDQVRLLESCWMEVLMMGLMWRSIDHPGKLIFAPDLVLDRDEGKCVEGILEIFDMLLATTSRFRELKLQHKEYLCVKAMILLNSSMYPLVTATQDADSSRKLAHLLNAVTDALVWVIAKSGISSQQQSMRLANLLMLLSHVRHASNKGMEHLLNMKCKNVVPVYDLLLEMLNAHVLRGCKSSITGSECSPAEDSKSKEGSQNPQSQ

`O=C1c2ccccc2C(=O)N1SC1CCCCC1` was tested. Which outcome did it give?
The outcome was “inactive”.

How did the outcome turn out when `CC1COc2ccccc2N1C(=O)C(Cl)Cl` (centres undefined) was run?
The outcome was “inactive”.

Which outcome does the source give for `CCCCCCCCCC=O` here?
The outcome was “inactive”.

Which outcome does the source give for `OCCOCCOCCOCCO` here?
The outcome was “inactive”.

With `CCCCOCCOCCOCCOCCO` as the molecule, how does the outcome read?
Its outcome is “inactive”.

With `CCCCCCCCC` as the molecule, how does the outcome read?
Its outcome is “inactive”.

`C=C(C)C(=O)O` was tested. Which outcome did it give?
The outcome was “inactive”.

How did the outcome turn out when `CCC/C=C/C=O` was run?
The outcome was “inactive”.

For `c1ccc(CCCc2ccccn2)cc1`, which outcome is on record?
The outcome was “inactive”.

With `CCCCCCCCCCCCCC(=O)O` as the molecule, how does the outcome read?
Its outcome is “inactive”.

With `CC(C)(N)CO` as the molecule, how does the outcome read?
The outcome was “inactive”.

How did the outcome turn out when `Cc1ccc(S)cc1` was run?
The outcome was “inactive”.

How did the AC50 turn out when `CCN(CC)c1ccc2c(-c3ccccc3C(=O)O)c3ccc(=[N+](CC)CC)cc-3oc2c1` was run?
The AC50 was 12 µM (active).

With `NC(=O)Nc1ccc(Cl)cc1` as the molecule, how does the outcome read?
The outcome was “inactive”.

For `OCCN1CCNCC1`, which outcome is on record?
The outcome was “inactive”.

Which AC50 does the source give for `CC(C)c1cccc(O)c1` here?
The AC50 was 52 µM (active).

`CCCCCCCCC=O` was tested. Which outcome did it give?
The outcome was “inactive”.

`CC(=O)OCCOC(C)=O` was tested. Which outcome did it give?
The outcome was “inactive”.

Which AC50 does the source give for `CCCCc1ccc(N)cc1` here?
Its AC50 is 50 µM (active).
